Assay results reported in PubChem BioAssay AID588511 (Johns Hopkins Ion Channel Center, 2011).
In all, about 310,000 compounds went through this assay and about 3,600 (1.2%) were called active.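 Rule for the calls: active = ratio plate-corrected score three or more library SD toward inhibition, starting fluorescence score within five deviations; inactive = the rest.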 The list comes from a sample in which actives are over-represented; it also holds similar structures and randomly drawn compounds.

biological target: Anoctamin-1 (Mus musculus) (UniProt Q8BHY3); experiment: blockers of mouse ANO1 Ca-activated Cl channel – cell-based, HTS, primary screen (AID 588511); conditions: HEK293 TMEM16A/YFP iodide influx fluorescence, ionomycin; at 10 µM;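 for normalized B-score (activity score, 25-100; higher = stronger inhibition): score derived from kinetic fluorescence span divided by baseline fluorescence per well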
Sequence (Q8BHY3 whole entry, looked up): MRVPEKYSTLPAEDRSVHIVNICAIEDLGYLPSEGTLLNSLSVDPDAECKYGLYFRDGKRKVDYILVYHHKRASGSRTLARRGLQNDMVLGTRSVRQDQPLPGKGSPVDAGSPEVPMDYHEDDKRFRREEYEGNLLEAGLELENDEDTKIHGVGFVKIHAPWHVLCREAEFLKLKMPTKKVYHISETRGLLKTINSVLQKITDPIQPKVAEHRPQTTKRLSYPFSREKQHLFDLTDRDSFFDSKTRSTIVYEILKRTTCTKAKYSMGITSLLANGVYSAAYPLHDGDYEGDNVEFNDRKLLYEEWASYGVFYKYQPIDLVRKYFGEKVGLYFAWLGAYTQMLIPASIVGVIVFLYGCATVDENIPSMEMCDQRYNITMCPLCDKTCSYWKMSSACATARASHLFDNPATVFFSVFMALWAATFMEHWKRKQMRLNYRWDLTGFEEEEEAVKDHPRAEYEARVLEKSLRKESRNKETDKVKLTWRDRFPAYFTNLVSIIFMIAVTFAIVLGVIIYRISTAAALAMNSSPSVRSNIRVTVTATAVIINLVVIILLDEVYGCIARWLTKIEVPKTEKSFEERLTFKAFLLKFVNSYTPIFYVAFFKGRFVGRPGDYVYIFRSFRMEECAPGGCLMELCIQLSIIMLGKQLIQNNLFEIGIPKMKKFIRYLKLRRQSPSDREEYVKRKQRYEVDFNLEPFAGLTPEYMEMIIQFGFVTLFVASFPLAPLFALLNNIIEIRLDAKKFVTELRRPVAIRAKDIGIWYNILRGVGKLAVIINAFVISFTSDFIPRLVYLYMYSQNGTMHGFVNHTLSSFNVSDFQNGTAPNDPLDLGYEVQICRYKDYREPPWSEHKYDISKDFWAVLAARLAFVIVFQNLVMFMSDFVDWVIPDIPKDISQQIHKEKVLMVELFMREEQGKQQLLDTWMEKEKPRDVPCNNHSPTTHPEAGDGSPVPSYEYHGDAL

SMILES | normalized B-score (activity score, 25-100; higher = stronger inhibition)
COc1ccc(NC(=O)C2COc3ccccc3O2)cc1 (configuration not stated) | inactive
Cc1ccc(NC(=O)C2CC(=O)N(c3ccc4c(c3)OCCO4)C2)cc1S(=O)(=O)N1CCCCCC1 (configuration not stated) | 25 (active)
CCC(C)c1ccccc1N1CC(C(=O)N2CCN(S(=O)(=O)c3ccc(F)cc3)CC2)CC1=O (configuration not stated) | inactive
O=C(O)c1ccc(Cn2c(=S)[nH]c3cc(Cl)ccc3c2=O)cc1 | inactive
CCOC(=O)CCc1c(C)c(C#N)c2[nH]c3ccccc3n2c1=O | inactive
CCCc1nc(SCC(=O)N2CCCC2)c2c(=O)n(C)c(=O)n(C)c2n1 | inactive
CN(C)CCCO/N=C(\c1ccccc1)c1ccncc1 | inactive
CC(c1ccccn1)N(CCN(C)C)C(=S)Nc1ccccc1F (configuration not stated) | inactive
CCCc1cc(C(=O)N2CCCC(CO)(CCCc3ccccc3)C2)n(C)n1 (configuration not stated) | inactive
Cc1cc(C)c(S(=O)(=O)N2CCOCC2)cc1C | inactive
NC(=O)c1oc2ccccc2c1NC(=O)Cc1ccccc1 | inactive
COc1cc(CC(=O)NCc2cccs2)cc(OC)c1OC | inactive
Cc1ccc(OCCCC(=O)Nc2ccc(S(=O)(=O)Nc3cc(C)nc(C)n3)cc2)cc1 | inactive
Cc1ccc(/C=N/NC(=O)C(NC(=O)c2ccccc2)c2n[nH]c(=O)c3ccccc23)cc1 (configuration not stated) | inactive
COc1ccc(C(=O)NC2CCCc3c2cnn3-c2cccc(C)c2C)c(OC)n1 (configuration not stated) | 100 (active)
CC(=O)NCCc1ccc(S(=O)(=O)Nc2ccc(C)c(S(=O)(=O)N3CCOCC3)c2)cc1 | inactive
CC(C)NC(=O)NCCCCCCS(C)=O (configuration not stated) | inactive
CCC(=O)N1CCCc2ccccc21 | inactive
C#CCOCCOCCOCCNc1nc(N2CCN(C(=O)CCCCCCCCCCNC(=O)[C@H]([C@@H](C)CC)n3cc(CCCCN=C(N)N)nn3)CC2)nc(N2CCN(C(=O)CCCCCCCCCCNC(=O)[C@H](CO)n3cc(CCCSC)nn3)CC2)n1 | inactive
CCC(C)(C)c1ccc(OCC(=O)N(C)C)c(C(C)(C)CC)c1 | 100 (active)
CCCCNC(=O)c1ccccc1NC(=O)c1ccccc1N(C)S(C)(=O)=O | inactive
CSc1cccc(NC(=S)N(C(C)C)C(C)c2ccccn2)c1 (configuration not stated) | 25 (active)
COc1cc(CNCc2ccc(OC)c3ccccc23)cc(OC)c1OC | inactive
NC(=O)C1=C[C@@H](c2ccc3c(c2)OCO3)C[C@@H](OCCCCO)O1 | inactive
O=C(Nc1ccccc1F)c1ccccc1-c1ccccc1 | inactive
CC1CCN(Cc2nc3c(c(=O)n(C)c(=O)n3C)n2CCc2ccccc2)CC1 | inactive

SMILES | normalized B-score (activity score, 25-100; higher = stronger inhibition)
COc1ccc(S(=O)(=O)NCCCc2ccccc2)cc1 | inactive
O=C(Nc1cccc(S(=O)(=O)Nc2ccc(Cl)cc2)c1)c1ccc2c(c1)OCCO2 | 25 (active)
CC(=O)Nc1ccc(OC(=O)COc2ccc(Br)cc2)cc1 | inactive
CCN(C(=O)Cc1nc(N)n[nH]1)C1(C(=O)Nc2ccccc2)CCCCC1 | inactive
COc1cc(C)c(C(C)C)cc1S(=O)(=O)n1ccnc1 | inactive
O=C1c2ccccc2C(Nc2ccc3c(c2)OCCO3)N1Cc1ccco1 (configuration not stated) | 100 (active)
Cc1cccc(C(=O)Nc2ccc(Oc3cnccn3)cc2)c1 | inactive
CCN1CC=C2C(C#N)=C(N)C(C#N)(C#N)[C@H](c3ccoc3)[C@H]2C1 | inactive
O=C(NC(=S)Nc1ccccc1C(=O)O)c1ccc(-c2ccc(Br)cc2)o1 | 100 (active)
O=S(=O)(c1ccc(Br)cc1)c1nc(-c2ccccc2)oc1NCc1cccnc1 | inactive
O=S(=O)(NC1CC2CCC1C2)c1ccc(Cl)cc1 (configuration not stated) | inactive
O=C(NCc1ccncc1)NC12CC3CC(CC(C3)C1)C2 | inactive
C#CCOCCOCCOCCNc1nc(N2CCN(C(=O)CCCCCCCCCCNC(=O)[C@H](CCCCN)n3cc(C)nn3)CC2)nc(N2CCN(C(=O)CCCCCCCCCCNC(=O)[C@H](CO)n3cc(CCCSC)nn3)CC2)n1 | 100 (active)
Cc1ccc(C)c(OCCC(=O)OCC(=O)NC(=O)NCc2ccccc2)c1 | inactive
CCCOc1cccc(C(=O)NCCCNC(=O)c2cccnc2)c1 | inactive
CCOc1cc(/C=C2/C(=N)N3OC(C)=CC3=NC2=O)ccc1OC | inactive
COc1ccc(-c2csc(NC(=O)COC(=O)Cc3ccc(Cl)cc3Cl)n2)cc1 | inactive
Cc1ccccc1NC(=O)C(C)c1ccc(-c2ccccc2)c(F)c1 (configuration not stated) | 100 (active)
O=C(NCCC1CCCCN1S(=O)(=O)c1ccccc1)C(=O)NCC1CCCO1 (configuration not stated) | inactive
CCc1cccc(NC(=O)COC(=O)C2CCN(c3ccc(C(F)(F)F)cn3)CC2)c1 | inactive
CCCCCCCCCCOC(=O)Cn1c(COc2ccc(C)cc2)[n+](C)c2ccccc21 | 25 (active)
O=C(Nc1ccccc1C(=O)NCC1CCCO1)c1ccccc1F (configuration not stated) | inactive
O=C(O)c1ccccc1NC(=O)c1ccccc1-c1ccccc1C(=O)O | inactive
Cn1nccc1C(=O)NC1CCCc2c1cnn2-c1ccccc1F (configuration not stated) | inactive
Cc1nc2ccccc2cc1OCc1ccc(F)cc1 | 25 (active)
CN1/C(=C\C(=O)c2oc3ccccc3c2N)C(C)(C)c2ccccc21 | inactive

SMILES | normalized B-score (activity score, 25-100; higher = stronger inhibition)
O=C(NCc1ccc2c(c1)OCO2)c1cc(F)c(F)cc1Cl | inactive
O=C(NC1CCC(O)CC1)c1ccccc1OCc1ccc(F)cc1 (configuration not stated) | inactive
CCN(CC)CC(=O)c1c[nH]c2ccc(OC)cc12 | inactive
CC(C)c1ccc2c(c1)c(SC(C)(C)C)c(CC(C)(C)C(=O)O)n2Cc1ccc(Cl)cc1 | 100 (active)
Cc1c(C(=O)OCC(=O)N2CCCC2=O)oc2ccccc12 | inactive
CCOc1ccc(/C=C/C(=O)OCC(=O)c2ccccc2OC)cc1OC | inactive
O=C(Nc1ccc(S(=O)(=O)N2CCCCC2)cc1)C1CC(=O)N(c2ccc(F)cc2)C1 (configuration not stated) | inactive
O=C(Nc1ccccc1)c1ccccc1NC(=O)C(F)(F)F | 100 (active)
Cn1cnc(C(F)(F)F)c1-c1ccc([N+](=O)[O-])cc1 | inactive
Cc1ccc(SCC(=O)c2cc(C)c(OC(=S)N(C)C)c(C)c2)cc1 | 100 (active)
Cc1cc2cc3c(cc2nc1SCC(=O)Nc1c(C)cccc1C)CCC3 | inactive
CCCCSc1nnc2c(n1)OC=Nc1ccccc1-2 | inactive
Cc1c(C)c2c(OCC(=O)N[C@@H](C(=O)O)c3ccccc3)cc3c(c2oc1=O)CCC(C)(C)O3 | 100 (active)
CC(C)CCNC(=O)CC1C(=O)N(Cc2ccccc2)C(C)c2nc3ccccc3n21 (configuration not stated) | inactive
Cc1ccc(S(=O)(=O)NC(=O)Nc2nc(-c3ccc(F)c(F)c3)cs2)cc1 | inactive
CN(c1ccc(C(=O)N2CCc3ccccc3C2)cc1)S(C)(=O)=O | inactive
Cc1ccnc(N2C(=O)c3ccccc3C2Nc2ccc3c(c2)OCCO3)c1 (configuration not stated) | inactive
CCSc1nsc(NC(=O)Nc2cccc(C(C)=O)c2)n1 | inactive
Cc1cc(-c2ccc(C)c(S(=O)(=O)Nc3ccc(S(N)(=O)=O)cc3)c2)on1 | inactive
COc1ccc(NC(=O)c2cnc(NS(=O)(=O)c3ccccc3)nc2)cc1 | inactive
O=C(CNCCC1=CCCCC1)Nc1ccccc1N1CCCCCC1 | 25 (active)
Cc1[nH]n(-c2ccccc2)c(=O)c1/C=N/NC(=O)c1ccoc1C | inactive
COCc1c(C(=O)N/N=C(\C)c2ccncc2)nnn1-c1nonc1N | inactive
Cc1cc(F)ccc1N1CCC(N2CCN(C)C(CCO)C2)CC1 (configuration not stated) | inactive
CC(=O)c1cccc(OCc2cc(C(=O)NC(C)Cc3cccnc3)no2)c1 (configuration not stated) | inactive
CSc1nc2ccc(S(=O)(=O)N3CCc4ccccc43)cc2s1 | inactive

SMILES | normalized B-score (activity score, 25-100; higher = stronger inhibition)
CCCCn1c(N)c(N(CC(C)C)C(=O)CN(C)S(=O)(=O)c2ccc(F)cc2)c(=O)[nH]c1=O | inactive
CCOC(=O)c1cccc(NC(=O)CCn2nnc3ccccc32)c1 | 100 (active)
CC1CCN(C(=O)c2cccc(S(=O)(=O)N3CCCc4ccccc43)c2)CC1 | inactive
O=C1NC(c2ccccc2)=NC1(Nc1ccccn1)C(F)(F)F (configuration not stated) | inactive
CC(=O)Nc1ccc(C(=O)OCC(=O)Nc2ccc([N+](=O)[O-])cc2C(F)(F)F)cc1 | inactive
COc1cccc(NC(=O)CCc2nnc3ccc(N4CCC(C)CC4)nn23)c1 | inactive
CCC(CC)C(=O)Nc1c2c(nn1-c1ccc(C)cc1)CS(=O)(=O)C2 | inactive
O=C(CN1C(=O)/C(=C/c2ccccc2F)Sc2ccccc21)NCc1cccnc1 | 100 (active)
CCSc1nsc(NC(=O)Nc2ccccc2OC)n1 | inactive
CC(=O)c1c(C)[nH]c(C(=O)COC(=O)c2cccc(S(=O)(=O)N(C)c3ccccc3)c2)c1C | 100 (active)
O=C(CC(Cc1ccccc1)C(=O)O)NCCc1ccc2c(c1)OCO2 (configuration not stated) | inactive
CCOC(=O)N/N=C1\CC(C)S(=O)(=O)c2ccc(Cl)cc21 (configuration not stated) | inactive
CCOc1ccc(S(=O)(=O)N2CCN(C(=S)NCC3CCCO3)CC2)cc1 (configuration not stated) | inactive
O=S(=O)(NCc1ccc(Cl)cc1Cl)c1cccs1 | inactive
Cc1c(C(=O)NC(=S)NCc2cccnc2)oc2ccccc12 | inactive
CCn1c(C)nc2c1C(=O)c1ccccc1C2=O | inactive
CN(C)c1ccc(/C=C2\NC(=S)N(Cc3ccccc3)C2=O)cc1 | inactive
COc1cc(SC#N)ccc1N=Cc1c(C)[nH]n(-c2ccc(C)cc2)c1=O | inactive
Cc1oc2c(F)c(F)c(F)c(F)c2c1S(=O)(=O)Nc1cccc(C(F)(F)F)c1 | 100 (active)
O=C(CN1C(=O)/C(=C\c2ccc(C(F)(F)F)cc2)Sc2ccccc21)NCc1ccco1 | inactive
O=C(CCNC(=O)c1ccc(Br)cc1)NCCCc1ccccc1 | inactive
COc1ccc(N(C)S(=O)(=O)c2ccc3c(c2)CC(C)N3C(=O)C2CC2)c(OC)c1 (configuration not stated) | inactive
Cc1cc([N+](=O)[O-])ccc1NC1CCCC1 | inactive
CC(=O)c1ccccc1OCc1ccc(C(=O)c2ccccc2)cc1 | 25 (active)
